Values joined by “and” are separate entries in the source; they are usually repeats but may differ in a detail not shown here. Equal values may be shown once. Some structures have more than one record in an assay (separate samples or runs), and their calls can disagree. Active and inactive are the calls of the source. A call without a number means that no potency is given here. Unless noted, calls follow the shape of the dose curve; as a rule, active = well fitted curve in the direction sought with a large enough effect in the repeat runs; inconclusive = weak or mixed curves; inactive = no such curve, though single readings can be large; an effect the other way counts as inactive or inconclusive.
Experiments:
[1] = qHTS assay to identify small molecule antagonists of the thyroid receptor (TR) signaling pathway - cell viability counter screen (AID 743064); also: nearly all actives have a fitted effect of over 50% in size; also: potency is read from the fitted curve at half-maximal effect
Procedure, shortened: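 GH3.TRE-Luc rat pituitary cells dosed after 4 hr plating, co-stimulated with T3 at 1 nM final, incubated 23.5 h at 37 C. Viability measured in the same wells by CellTiter-Fluor fluorescence after 30 min further at 37 C.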

[2] = qHTS assay to identify small molecule antagonists of the thyroid receptor (TR) signaling pathway (AID 743065); also: nearly all actives have a fitted effect of over 55% in size; also: potency is read from the fitted curve at half-maximal effect
Procedure, shortened: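 GH3.TRE-Luc rat pituitary cells (two TREs driving luciferase) were dosed with compound, then stimulated with 1 nM T3 (final) for 23.5 h at 37 C. ONE-Glo luminescence was the read-out, with CellTiter-Fluor fluorescence as the cytotoxicity counter-screen.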

[3] = tested on: thyroid hormone receptor (rat, GH3 cells); experiment: qHTS assay to identify small molecule agonists of the thyroid receptor (TR) signaling pathway (AID 743066; calls by dose curve)
[4] = qHTS assay to identify small molecule antagonists of the estrogen receptor alpha (ER-alpha) signaling pathway - cell viability counter screen (AID 743074; calls by dose curve;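 also: HEK293 cells carrying ER-alpha-UAS-bla reporter stimulated with 17beta-estradiol; nearly all actives have a fitted effect of over 45% in size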)
[5] = qHTS assay to identify small molecule antagonists of the estrogen receptor alpha (ER-alpha) signaling pathway using the BG1 cell line - cell viability counter screen (AID 743081);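 also: compound given together with 17beta-estradiol as the ER stimulus; series mostly up to about 70 µM; nearly all actives have a fitted effect of over 45% in size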
Aromatase (Homo sapiens) = Aromatase (Homo sapiens) (UniProt P11511); experiment: qHTS assay to identify aromatase inhibitors (AID 743083); also: nearly all actives have a fitted effect of over 55% in size; also: potency is read from the fitted curve at half-maximal effect
Sequence of Aromatase (Homo sapiens) (P11511 whole entry, looked up): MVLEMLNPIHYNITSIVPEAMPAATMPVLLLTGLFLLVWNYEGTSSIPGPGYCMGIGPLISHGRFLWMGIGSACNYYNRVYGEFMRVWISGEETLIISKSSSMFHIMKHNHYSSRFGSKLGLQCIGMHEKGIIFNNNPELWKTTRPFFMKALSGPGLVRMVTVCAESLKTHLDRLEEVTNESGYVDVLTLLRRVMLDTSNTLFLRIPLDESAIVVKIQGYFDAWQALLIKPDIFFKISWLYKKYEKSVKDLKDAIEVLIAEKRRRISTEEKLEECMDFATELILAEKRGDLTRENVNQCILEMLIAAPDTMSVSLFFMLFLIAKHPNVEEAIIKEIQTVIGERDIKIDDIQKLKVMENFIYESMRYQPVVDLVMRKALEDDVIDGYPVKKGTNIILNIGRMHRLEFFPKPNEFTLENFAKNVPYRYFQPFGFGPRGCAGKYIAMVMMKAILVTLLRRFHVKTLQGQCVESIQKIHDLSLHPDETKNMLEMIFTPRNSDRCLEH

[6] = target: Estrogen receptor (Homo sapiens) (UniProt P03372); experiment: qHTS assay to identify small molecule antagonists of the estrogen receptor alpha (ER-alpha) signaling pathway (AID 743069; active = well fitted curve in the direction sought with a large enough effect in the signal ratio in the repeat runs, not every such curve was filed as active; inconclusive = weak or mixed curves, or effect the other way; inactive = no such curve, though single readings can be large or run the other way; the % refers to the signal ratio; also: potency is read from the fitted curve at half-maximal effect)
Sequence of Estrogen receptor (Homo sapiens) (P03372 whole entry, looked up): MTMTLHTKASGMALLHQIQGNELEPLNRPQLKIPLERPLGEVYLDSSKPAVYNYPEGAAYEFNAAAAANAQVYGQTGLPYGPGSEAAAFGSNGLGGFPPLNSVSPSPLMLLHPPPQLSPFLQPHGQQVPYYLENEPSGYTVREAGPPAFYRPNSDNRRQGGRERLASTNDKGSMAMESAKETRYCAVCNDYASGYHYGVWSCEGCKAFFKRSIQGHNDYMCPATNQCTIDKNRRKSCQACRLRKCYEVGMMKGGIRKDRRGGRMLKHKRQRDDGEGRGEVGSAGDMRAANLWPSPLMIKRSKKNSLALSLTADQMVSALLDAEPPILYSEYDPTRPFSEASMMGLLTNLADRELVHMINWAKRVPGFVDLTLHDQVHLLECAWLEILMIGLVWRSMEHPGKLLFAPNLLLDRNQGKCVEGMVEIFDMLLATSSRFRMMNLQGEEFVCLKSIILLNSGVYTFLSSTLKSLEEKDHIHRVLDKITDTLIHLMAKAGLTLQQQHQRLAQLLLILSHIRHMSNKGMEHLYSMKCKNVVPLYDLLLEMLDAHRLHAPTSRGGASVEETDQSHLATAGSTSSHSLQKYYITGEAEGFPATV
Procedure, shortened: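 Beta-lactamase FRET fluorescence is read after 2 hr at room temperature with LiveBLAzer B/G substrate. Before that, ER-alpha-bla HEK293 cells sit 4 hr after plating, then receive compound plus 17beta-estradiol and incubate 18 hr at 37C.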

[7] = target: Estrogen receptor (Homo sapiens) (UniProt P03372); experiment: qHTS assay to identify small molecule agonists of the estrogen receptor alpha (ER-alpha) signaling pathway (AID 743075; calls by dose curve;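 also: HEK293 GripTite cells with ER-alpha and UAS-driven beta-lactamase reporter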)
[8] = target: Estrogen receptor (Homo sapiens) (UniProt P03372); experiment: qHTS assay to identify small molecule agonists of the estrogen receptor alpha (ER-alpha) signaling pathway using the BG1 cell line (AID 743079); also: nearly all actives have a fitted effect of over 20% in size; also: potency is read from the fitted curve at half-maximal effect
[9] = qHTS assay to identify small molecule antagonists of the estrogen receptor alpha (ER-alpha) signaling pathway using the BG1 cell line (AID 743080; calls by dose curve;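 also: BG1 cells stimulated with 17beta-estradiol alongside compound; nearly all actives have a fitted effect of over 25% in size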; also: potency is read from the fitted curve at half-maximal effect)
Procedure, shortened: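 Readout is ONE-Glo luminescence, taken 30 min at room temperature after reagent addition, preceded by a CellTiter-Fluor viability read; BG1-Luc-4E2 cells had received compound and 17beta-estradiol for 21.5 h at 37 C.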

| Structure (SMILES) | Potency [1] | Potency [2] | outcome [3] | Potency [4] | outcome [5] | Potency (Aromatase (Homo sapiens)) | Potency [6] | Potency [7] | Potency [8] | Potency [9] |
| --- | --- | --- | --- | --- | --- | --- | --- | --- | --- | --- |
| NCC(O)c1ccc(O)cc1 (centres undefined) | inactive | inactive | inactive | inactive | inactive | inactive | – | – | – | – |
| CC(C)(C)C(O)(CCc1ccc(Cl)cc1)Cn1cncn1 (centres undefined) | 68.6 µM (active) | 61.9 µM (active) and 61.1 µM (active) | inactive | inactive | inactive | 27.6 µM (active) and 48.6 µM (active) | – | – | – | – |
| Cc1cc(-c2cc(C)c(N)c(C)c2)cc(C)c1N | inactive | inactive | inactive | inactive | inactive | inactive | inactive | inactive | inactive | inactive |
| O=NN1CCCCCCC1 | inactive | inactive | inactive | inactive | inactive | inactive | inactive | inactive | – | inactive |
| CN(C)N=O | inactive | inactive | inactive | inactive | inactive | inactive | – | – | – | – |
| CCCCCCCCCl | inactive | inactive | inactive | – | inactive | inactive | inactive | inactive | inactive | inactive |
| CC(Br)C(=O)O (centres undefined) | inactive | inactive | inactive | inactive | inactive | inactive | – | inactive | inactive | inactive |
| c1ccc(OP(Oc2ccccc2)Oc2ccccc2)cc1 | inactive | inactive | inactive | inactive | inactive | inactive | inactive | inactive | inactive | inactive |
| Nc1ccc(Cc2ccc(N)cc2)cc1 | inactive | inactive | inactive | inactive | inactive | inactive | – | – | – | – |
| CCCC1COC(Cn2cncn2)(c2ccc(Cl)cc2Cl)O1 (centres undefined) | inactive | 55.5 µM (active) and 54.5 µM (active) | inactive | inactive | inactive | 31.2 µM (active) and 24.3 µM (active) | inactive | inactive | – | 27.8 µM (active) and 68.6 µM (active) |
| [N-]=[N+]=[N-] | inactive | inactive | inactive | inactive | inactive | inactive | inactive | inactive | inactive | inactive and 68.6 µM (active) |
| CC1C=[C-]C=C1.[C-]#[O+].[C-]#[O+].[C-]#[O+].[Mn] | inactive | inactive | inactive | inactive | inactive | inactive | inactive | inactive | inactive | inactive |
| ClCc1cccnc1 | inactive | inactive | inactive | inactive | inactive | inactive | inactive | inactive | inactive | inactive |
| Nc1ccc(Br)cc1 | inactive | inactive | inactive | inactive | inactive | inactive | 3.47 µM [inconclusive] (active) | inactive | inactive | inactive |
| O=Cc1cccc(Oc2ccccc2)c1 | inactive | inactive | inactive | inactive | inactive | inactive | inactive | inactive | – | inactive |
| CC(C)C#N | inactive | inactive | inactive | inactive | inactive | inactive | – | – | – | – |
| Nc1ccccc1C(=O)O | inactive | inactive | inactive | inactive | inactive | inactive | inactive | inactive | inactive | inactive |
| Cc1cc(Cl)ccc1O | inactive | inactive | inactive | inactive | inactive | inactive | – | – | – | – |
| CCC[CH2][Sn]([Cl])([Cl])[Cl] | inactive | inactive | inactive | inactive | inactive | inactive | inactive | inactive | inactive | inactive |
| O=S(=O)(c1ccc(Cl)cc1)c1cc(Cl)c(Cl)cc1Cl | inactive | inactive | inactive | inactive | inactive | inactive | inactive | inactive | – | 48.6 µM (active) |
| CCCN(CCC)N=O | inactive | inactive | inactive | inactive | inactive | inactive | inactive | inactive | inactive | inactive |
| CCN(CC)c1ccccc1 | inactive | inactive | inactive | inactive | inactive | inactive | inactive | inactive | inactive | inactive |
| CN(N=O)c1ccccc1 | inactive | inactive | inactive | inactive | inactive | inactive | inactive | inactive | inactive | inactive |
| C1CC2OC2CC1C1CO1 (centres undefined) | inactive | inactive | inactive | inactive | inactive | inactive | inactive | inactive | inactive | inactive |
| CC(C)(Cl)Cl | inactive | inactive | inactive | inactive | inactive | inactive | – | – | – | – |
| OCCN(CCO)CCO | inactive | inactive | inactive | inactive | inactive | – | – | – | – | – |
| CCCCN(CCCC)SN(C)C(=O)Oc1cccc2c1OC(C)(C)C2 | inactive and 24.3 µM (active) | 21.7 µM (active) | – | inactive | inactive | inactive | – | inactive | inactive and 54.5 µM (active) | inactive |

— PubChem BioAssay (Tox21)
